Test results taken from PubChem BioAssay.
Calls of active or inactive are those of the source.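 How the source made its calls: active means RAM network inhibition above 8.4% in each of two replicates, 3 SD over the compound average; inconclusive means above 8.4% inhibition in only one replicate; inactive means 8.4% inhibition or less in each replicate.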

Assay: RAM signaling pathway blockade in yeast – S. cerevisiae, Pdr1DBD-CYC8 efflux-inhibited sensitized strain, primary screen (AID 1298);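 further: 0% = DMSO untreated cells without growth and 100% = 10 µM 1-NA-PP1 full growth; higher means more yeast growth rescued from 5-FOA killing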
Conditions: S. cerevisiae cbk1-as DSE1-URA3 strain, 5-FOA growth OD615, 2 d; at 50 µM; stronger effect = higher value

| SMILES | RAM network inhibition |
| --- | --- |
| CCN1C(=O)c2ccccc2Sc2ccc(C(=O)NCCN3CCOCC3)cc21 | 2.02% (inactive) |
| COc1cccc(-n2c(Cc3cc(=O)[nH]c(=O)[nH]3)nnc2SCC(=O)Nc2ccccc2)c1 | 0.67% (inactive) |
| CC1CCCCN1C(=O)c1ccccc1NC(=O)c1ccco1 (stereo not given) | 1.7% (inactive) |
| CC1(C)CC(=O)C=C(NCCN2CCN(C(=O)Nc3ccc(Cl)c(Cl)c3)CC2)C1 | 3.08% (inactive) |
| COc1ccccc1C(=O)Nc1nnc(-c2ccc(Cl)cc2)o1 | -0.25% (inactive) |
| CCOC(=O)c1cc2c(=O)n3ccccc3nc2n(C(C)C)c1=NC(=O)c1ccncc1 | -0.58% (inactive) |
| CCOc1ccc(OCC)c(NC(=O)CN2CCC(NC(=O)c3cccc(F)c3)CC2)c1 | 5.19% (inactive) |
| CC(C)c1nnc(NC(=O)CCN2C(=O)c3ccccc3C2=O)s1 | 5.82% (inactive) |
| CCOC(=O)C1Cn2c(nc3c(c2=O)C(C)(CC)Cc2ccccc2-3)S1 (stereo not given) | 3.03% (inactive) |
| O=C(CCCCn1c(=O)[nH]c2ccccc2c1=O)NC1CCN(Cc2ccccc2)CC1 | 0.63% (inactive) |
| COCCNC(=O)C1CC(=O)N(c2ccc(F)c(Cl)c2)C1 (stereo not given) | 1.14% (inactive) |
| Cc1ccc2oc(=O)c3cnn(CC(=O)N4CCCCCC4)c3c2c1 | 2.05% (inactive) |
| Cc1onc(-c2ccccc2Cl)c1C(=O)N1CCCCC1C(=O)O (stereo not given) | 4.06% (inactive) |
| Cc1c(Cl)cccc1NC(=O)CN1C(=O)CSc2ncccc21 | -0.13% (inactive) |
| Cc1cnc(C(=O)OCC(=O)Nc2ccc(Cl)cc2)cn1 | 3.15% (inactive) |
| Cc1cc(C)nc(N(C#N)Cc2ccccc2Cl)n1 | -0.21% (inactive) |
| CC(C)(C)c1nnc2sc(SCC(=O)c3cccs3)nn2c1=O | 5.25% (inactive) |
| COCCNC(=O)CN(c1cc(C(F)(F)F)ccc1Cl)S(C)(=O)=O | 0.87% (inactive) |
| O=C(O)Cc1ccc(NC(=O)C2CCCCC2C(=O)O)cc1 (stereo not given) | 2.44% (inactive) |
| Cn1c(=O)c2c(nc(CN3CCN(Cc4ccccc4)CC3)n2Cc2ccccc2)n(C)c1=O | -0.01% (inactive) |

| SMILES | RAM network inhibition |
| --- | --- |
| CCCCCOC(=O)Cn1c(=O)oc2ccccc21 | 4.28% (inactive) |
| COc1ccccc1S(=O)(=O)Cc1ccc(C(=O)NCCN(C)C)o1 | 0.1% (inactive) |
| COc1ccc(OC)c2c1CC(C)(C)NC2=O | 3.75% (inactive) |
| CCN1CCN(CCNC(=O)CS(=O)(=O)Cc2nc(-c3ccc(C)cc3)oc2C)CC1 | 3.16% (inactive) |
| CCN1CCN(CC(=O)Nc2cccc(C)c2C)C(=O)C1=O | 2.6% (inactive) |
| O=C(O)CC1SC(=Nc2ccccc2)N(c2ccccc2)C1=O (stereo not given) | 2.93% (inactive) |
| O=S(=O)(NCCN1CCCC1)c1cccc2cccnc12 | 5.38% (inactive) |
| CCCCOC(=O)CCc1n[nH]c(=O)[nH]c1=O | 2.93% (inactive) |
| COc1ccc(OC)c(S(=O)(=O)NCCc2cn3ccsc3n2)c1 | 3.59% (inactive) |
| c1ccc(N2CCOCC2)c(Nc2nc3ccccc3n3cnnc23)c1 | 9.05% (inactive) |
| COc1cc(OC)cc(C(=O)OCn2nnc3ccccc3c2=O)c1 | 7.22% (inactive) |
| CCn1c(C(=O)N2CCc3ccccc3C2)cc2sccc21 | 4.84% (inactive) |
| CC(=O)Nc1ccc(NC(=O)CCC(=O)NCCO)cc1 | 5.19% (inactive) |
| COCCNC(=O)c1cc2c(-c3ccc(Cl)cc3)nn(C)c2s1 | 10.4% (inactive) |
| CCn1c(=NC(=O)CSC(C)=O)sc2cc(OC)ccc21 | 2.46% (inactive) |
| O=C(Cc1n[nH]c(=O)c2ccccc12)NCc1ccccn1 | 2.08% (inactive) |
| O=C(Nc1ccc(-c2nc3cccnc3s2)cc1)c1ccc(Br)o1 | 0.96% (inactive) |
| CCOC(=O)Cn1c(=O)oc2cc(S(=O)(=O)Nc3cccc(C)c3)ccc21 | 2.63% (inactive) |
| COc1ccc(C2=NOC(C(=O)N3CCN(c4ccccc4OC)CC3)C2)cc1 (stereo not given) | 4.09% (inactive) |
| Cc1cccc(C)c1N1C(=O)c2ccccc2C1=O | 2.47% (inactive) |
